Laboratory results from ChEMBL document CHEMBL1961873, “Compounds: GSK PKIS; Assays: Nanosyn kinase panel” (2012).

How the values were obtained:
[1] = target: T1, Tyrosine-protein kinase ITK/TSK (Homo sapiens) (UniProt Q08881); settings: at 1 µM;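 further: values are mean percent inhibition of ITK from the GSK PKIS screen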
T1 sequence (whole entry): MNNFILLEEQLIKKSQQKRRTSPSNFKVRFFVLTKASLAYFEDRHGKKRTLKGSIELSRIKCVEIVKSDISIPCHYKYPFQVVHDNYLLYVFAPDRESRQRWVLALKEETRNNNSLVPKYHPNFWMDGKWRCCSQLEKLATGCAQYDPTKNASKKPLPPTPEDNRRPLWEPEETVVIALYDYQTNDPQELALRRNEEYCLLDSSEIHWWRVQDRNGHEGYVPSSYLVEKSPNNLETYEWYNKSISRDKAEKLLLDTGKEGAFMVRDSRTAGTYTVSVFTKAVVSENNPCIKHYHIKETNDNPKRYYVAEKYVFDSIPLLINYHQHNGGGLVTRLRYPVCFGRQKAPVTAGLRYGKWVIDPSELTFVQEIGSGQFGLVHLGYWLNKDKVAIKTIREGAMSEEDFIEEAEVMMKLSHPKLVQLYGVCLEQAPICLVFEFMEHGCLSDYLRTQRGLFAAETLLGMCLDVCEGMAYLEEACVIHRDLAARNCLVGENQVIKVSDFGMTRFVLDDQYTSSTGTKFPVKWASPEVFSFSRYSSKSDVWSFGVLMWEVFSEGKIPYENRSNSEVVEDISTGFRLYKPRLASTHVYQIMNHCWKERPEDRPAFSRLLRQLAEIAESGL

[2] = target: Tyrosine-protein kinase JAK1 (Homo sapiens) (UniProt P23458); settings: at 0.1 µM
Tyrosine-protein kinase JAK1 (Homo sapiens), sequence (P23458 whole entry): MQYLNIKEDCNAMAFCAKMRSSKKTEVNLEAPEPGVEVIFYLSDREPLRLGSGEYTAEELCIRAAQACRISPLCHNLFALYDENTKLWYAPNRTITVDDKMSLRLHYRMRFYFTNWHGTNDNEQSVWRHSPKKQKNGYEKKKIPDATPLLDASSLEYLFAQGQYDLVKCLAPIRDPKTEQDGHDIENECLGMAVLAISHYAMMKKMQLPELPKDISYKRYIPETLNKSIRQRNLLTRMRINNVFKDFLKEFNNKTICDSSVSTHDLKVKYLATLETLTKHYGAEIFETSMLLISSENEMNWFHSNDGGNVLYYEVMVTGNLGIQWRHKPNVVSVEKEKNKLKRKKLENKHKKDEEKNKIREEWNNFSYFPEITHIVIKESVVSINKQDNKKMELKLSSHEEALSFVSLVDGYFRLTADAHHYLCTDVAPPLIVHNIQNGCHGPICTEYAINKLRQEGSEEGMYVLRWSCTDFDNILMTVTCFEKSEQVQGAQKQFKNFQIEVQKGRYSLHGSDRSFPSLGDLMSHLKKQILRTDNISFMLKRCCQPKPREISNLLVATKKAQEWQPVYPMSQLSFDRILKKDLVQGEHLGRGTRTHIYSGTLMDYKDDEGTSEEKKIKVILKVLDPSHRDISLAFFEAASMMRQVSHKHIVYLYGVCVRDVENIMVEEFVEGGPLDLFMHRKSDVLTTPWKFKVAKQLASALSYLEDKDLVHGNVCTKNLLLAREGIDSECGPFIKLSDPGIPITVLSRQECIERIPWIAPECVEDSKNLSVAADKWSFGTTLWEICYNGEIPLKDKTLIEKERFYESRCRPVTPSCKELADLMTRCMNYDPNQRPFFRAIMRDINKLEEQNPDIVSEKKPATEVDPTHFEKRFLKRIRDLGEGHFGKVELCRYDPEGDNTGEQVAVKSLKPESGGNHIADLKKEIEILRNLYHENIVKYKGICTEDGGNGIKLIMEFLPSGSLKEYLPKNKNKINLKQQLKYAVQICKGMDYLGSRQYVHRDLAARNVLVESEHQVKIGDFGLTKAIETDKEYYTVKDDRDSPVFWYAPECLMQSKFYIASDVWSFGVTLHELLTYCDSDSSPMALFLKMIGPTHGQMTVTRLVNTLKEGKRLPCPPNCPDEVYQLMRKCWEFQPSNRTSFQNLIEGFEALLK

[3] = target: Tyrosine-protein kinase JAK1 (Homo sapiens) (UniProt P23458); settings: at 1 µM
[4] = target: Tyrosine-protein kinase JAK2 (Homo sapiens) (UniProt O60674); settings: at 0.1 µM
Tyrosine-protein kinase JAK2 (Homo sapiens), sequence (O60674 whole entry): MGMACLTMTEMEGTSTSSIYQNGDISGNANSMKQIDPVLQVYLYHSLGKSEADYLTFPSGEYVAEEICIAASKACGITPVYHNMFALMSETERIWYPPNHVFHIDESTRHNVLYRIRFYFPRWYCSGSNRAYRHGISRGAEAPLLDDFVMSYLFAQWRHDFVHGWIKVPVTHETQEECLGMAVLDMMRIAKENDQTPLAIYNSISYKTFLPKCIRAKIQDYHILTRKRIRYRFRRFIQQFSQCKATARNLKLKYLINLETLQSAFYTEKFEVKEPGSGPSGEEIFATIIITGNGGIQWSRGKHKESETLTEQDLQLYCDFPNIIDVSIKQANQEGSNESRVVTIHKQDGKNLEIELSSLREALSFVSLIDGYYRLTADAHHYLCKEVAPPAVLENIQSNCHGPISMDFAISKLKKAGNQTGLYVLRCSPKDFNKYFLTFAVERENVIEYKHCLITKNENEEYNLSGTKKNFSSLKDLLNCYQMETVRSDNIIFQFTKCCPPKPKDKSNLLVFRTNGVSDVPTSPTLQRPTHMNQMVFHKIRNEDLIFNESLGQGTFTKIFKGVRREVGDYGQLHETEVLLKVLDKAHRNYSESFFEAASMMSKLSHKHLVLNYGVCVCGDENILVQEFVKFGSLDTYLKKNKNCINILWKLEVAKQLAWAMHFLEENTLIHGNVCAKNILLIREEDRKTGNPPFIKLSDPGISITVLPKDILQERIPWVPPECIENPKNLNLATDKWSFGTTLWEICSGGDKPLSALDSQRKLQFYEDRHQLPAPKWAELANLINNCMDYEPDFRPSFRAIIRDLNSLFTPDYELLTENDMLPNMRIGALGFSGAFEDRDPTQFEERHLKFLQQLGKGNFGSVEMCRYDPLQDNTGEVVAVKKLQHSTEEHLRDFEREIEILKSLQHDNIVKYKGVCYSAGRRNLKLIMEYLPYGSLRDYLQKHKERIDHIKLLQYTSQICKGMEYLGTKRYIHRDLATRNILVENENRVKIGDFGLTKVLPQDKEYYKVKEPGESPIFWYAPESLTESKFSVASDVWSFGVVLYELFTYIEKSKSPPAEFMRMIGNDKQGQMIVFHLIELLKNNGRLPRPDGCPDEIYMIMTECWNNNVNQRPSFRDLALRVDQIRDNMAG

[5] = target: Tyrosine-protein kinase JAK2 (Homo sapiens) (UniProt O60674); settings: at 1 µM
[6] = target: T2, Tyrosine-protein kinase JAK3 (Homo sapiens) (UniProt P52333); settings: at 0.1 µM
T2 sequence (whole entry): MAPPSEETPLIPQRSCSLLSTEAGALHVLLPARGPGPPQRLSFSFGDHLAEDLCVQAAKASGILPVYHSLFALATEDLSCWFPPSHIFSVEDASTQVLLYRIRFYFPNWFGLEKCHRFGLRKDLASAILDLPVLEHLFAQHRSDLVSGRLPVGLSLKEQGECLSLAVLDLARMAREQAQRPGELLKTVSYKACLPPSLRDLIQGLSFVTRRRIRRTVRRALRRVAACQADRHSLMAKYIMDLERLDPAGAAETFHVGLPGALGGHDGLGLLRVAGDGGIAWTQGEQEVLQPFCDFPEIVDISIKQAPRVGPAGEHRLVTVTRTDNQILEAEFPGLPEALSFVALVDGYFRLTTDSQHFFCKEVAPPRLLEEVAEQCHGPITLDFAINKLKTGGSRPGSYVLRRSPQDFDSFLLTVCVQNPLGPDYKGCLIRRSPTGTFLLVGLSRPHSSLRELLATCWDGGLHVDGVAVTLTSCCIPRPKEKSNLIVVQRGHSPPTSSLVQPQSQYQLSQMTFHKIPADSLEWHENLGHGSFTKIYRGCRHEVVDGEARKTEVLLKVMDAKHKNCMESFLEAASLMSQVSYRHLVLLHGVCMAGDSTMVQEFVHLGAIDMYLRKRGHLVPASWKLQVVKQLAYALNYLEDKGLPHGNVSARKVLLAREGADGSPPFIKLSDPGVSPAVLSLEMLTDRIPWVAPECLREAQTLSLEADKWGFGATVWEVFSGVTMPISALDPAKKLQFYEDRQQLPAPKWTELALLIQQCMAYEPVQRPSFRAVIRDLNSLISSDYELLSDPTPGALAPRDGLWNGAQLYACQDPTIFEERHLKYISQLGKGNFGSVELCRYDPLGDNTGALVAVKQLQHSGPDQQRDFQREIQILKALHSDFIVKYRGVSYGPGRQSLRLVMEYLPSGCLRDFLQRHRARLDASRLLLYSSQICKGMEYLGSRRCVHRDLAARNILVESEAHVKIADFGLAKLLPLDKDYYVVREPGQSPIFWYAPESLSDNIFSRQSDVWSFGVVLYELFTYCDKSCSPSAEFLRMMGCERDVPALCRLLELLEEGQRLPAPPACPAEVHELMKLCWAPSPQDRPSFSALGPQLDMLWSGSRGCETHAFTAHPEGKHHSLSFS

[7] = target: T2, Tyrosine-protein kinase JAK3 (Homo sapiens); settings: at 1 µM
[8] = target: Vascular endothelial growth factor receptor 2 (Homo sapiens) (UniProt P35968); settings: at 0.1 µM
Vascular endothelial growth factor receptor 2 (Homo sapiens), sequence (P35968 whole entry): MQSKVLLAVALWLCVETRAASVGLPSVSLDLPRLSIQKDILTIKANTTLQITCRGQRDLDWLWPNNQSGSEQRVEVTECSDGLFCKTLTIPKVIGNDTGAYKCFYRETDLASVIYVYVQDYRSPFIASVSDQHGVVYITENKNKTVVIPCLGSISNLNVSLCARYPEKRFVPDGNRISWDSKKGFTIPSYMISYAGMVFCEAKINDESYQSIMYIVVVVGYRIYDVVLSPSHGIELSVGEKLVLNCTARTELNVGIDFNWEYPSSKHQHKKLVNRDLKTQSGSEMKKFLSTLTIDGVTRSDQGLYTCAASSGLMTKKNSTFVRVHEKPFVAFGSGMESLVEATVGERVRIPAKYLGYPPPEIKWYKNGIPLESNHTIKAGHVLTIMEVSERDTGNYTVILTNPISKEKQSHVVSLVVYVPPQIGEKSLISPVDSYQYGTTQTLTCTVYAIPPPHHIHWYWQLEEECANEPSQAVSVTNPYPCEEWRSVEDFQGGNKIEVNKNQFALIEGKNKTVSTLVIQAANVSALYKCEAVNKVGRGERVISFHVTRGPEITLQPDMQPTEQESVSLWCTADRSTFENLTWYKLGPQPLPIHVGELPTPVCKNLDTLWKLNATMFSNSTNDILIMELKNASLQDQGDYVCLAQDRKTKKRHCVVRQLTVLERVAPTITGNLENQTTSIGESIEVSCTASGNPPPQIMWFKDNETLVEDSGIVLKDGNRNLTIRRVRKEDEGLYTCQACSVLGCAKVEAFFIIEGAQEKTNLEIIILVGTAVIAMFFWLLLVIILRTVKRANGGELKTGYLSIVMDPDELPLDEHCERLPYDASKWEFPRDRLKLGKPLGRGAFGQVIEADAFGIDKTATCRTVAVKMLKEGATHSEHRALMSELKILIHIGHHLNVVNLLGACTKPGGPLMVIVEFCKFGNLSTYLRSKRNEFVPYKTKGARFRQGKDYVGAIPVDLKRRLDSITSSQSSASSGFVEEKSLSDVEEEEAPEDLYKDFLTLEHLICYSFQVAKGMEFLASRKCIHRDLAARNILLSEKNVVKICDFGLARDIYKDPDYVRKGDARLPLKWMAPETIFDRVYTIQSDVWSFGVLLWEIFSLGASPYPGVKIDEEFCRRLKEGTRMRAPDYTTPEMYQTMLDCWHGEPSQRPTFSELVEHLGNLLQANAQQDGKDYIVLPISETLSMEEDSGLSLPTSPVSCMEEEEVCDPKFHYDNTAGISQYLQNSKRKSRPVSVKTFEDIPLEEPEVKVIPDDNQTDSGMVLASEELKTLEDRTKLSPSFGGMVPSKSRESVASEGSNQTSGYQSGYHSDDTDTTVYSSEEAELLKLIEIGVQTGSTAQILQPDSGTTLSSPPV

[9] = target: Vascular endothelial growth factor receptor 2 (Homo sapiens) (UniProt P35968); settings: at 1 µM
[10] = target: Mast/stem cell growth factor receptor Kit (Homo sapiens) (UniProt P10721); settings: at 0.1 µM;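 further: values are mean inhibition of KIT, from the GSK PKIS dataset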
Mast/stem cell growth factor receptor Kit (Homo sapiens), sequence (P10721 whole entry): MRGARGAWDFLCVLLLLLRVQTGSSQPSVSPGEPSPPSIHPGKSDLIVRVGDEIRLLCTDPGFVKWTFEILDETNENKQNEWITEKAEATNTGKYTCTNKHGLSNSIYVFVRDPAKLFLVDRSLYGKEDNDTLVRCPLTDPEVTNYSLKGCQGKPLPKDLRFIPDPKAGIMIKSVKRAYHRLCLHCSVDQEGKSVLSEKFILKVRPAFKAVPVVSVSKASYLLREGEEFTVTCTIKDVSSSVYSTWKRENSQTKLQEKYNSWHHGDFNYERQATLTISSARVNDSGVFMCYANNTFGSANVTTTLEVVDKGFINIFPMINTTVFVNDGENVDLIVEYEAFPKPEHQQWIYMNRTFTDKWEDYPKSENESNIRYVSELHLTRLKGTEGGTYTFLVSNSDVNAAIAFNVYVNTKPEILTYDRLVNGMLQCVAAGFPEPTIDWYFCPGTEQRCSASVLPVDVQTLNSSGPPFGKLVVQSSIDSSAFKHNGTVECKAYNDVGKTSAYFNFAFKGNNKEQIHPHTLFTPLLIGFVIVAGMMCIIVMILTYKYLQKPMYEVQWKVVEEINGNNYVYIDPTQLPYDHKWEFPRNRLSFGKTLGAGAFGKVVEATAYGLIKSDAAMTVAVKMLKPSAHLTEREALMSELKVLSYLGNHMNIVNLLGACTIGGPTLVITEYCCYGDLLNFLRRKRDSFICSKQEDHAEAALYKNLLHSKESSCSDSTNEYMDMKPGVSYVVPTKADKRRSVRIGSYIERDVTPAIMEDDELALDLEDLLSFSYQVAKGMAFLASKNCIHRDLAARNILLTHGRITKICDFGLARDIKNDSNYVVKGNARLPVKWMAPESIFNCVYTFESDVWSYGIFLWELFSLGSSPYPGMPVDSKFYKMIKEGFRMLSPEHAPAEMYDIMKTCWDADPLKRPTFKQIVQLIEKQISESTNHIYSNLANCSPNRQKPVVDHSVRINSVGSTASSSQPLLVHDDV

| Structure (SMILES) | inhibition [1] | inhibition [2] | inhibition [3] | inhibition [4] | inhibition [5] | inhibition [6] | inhibition [7] | inhibition [8] | inhibition [9] | inhibition [10] |
| --- | --- | --- | --- | --- | --- | --- | --- | --- | --- | --- |
| CCn1cc(-c2ccnc3[nH]ccc23)c(-c2cccc(NC(=O)Nc3ccc(OCc4ccccc4)cc3)c2)n1 | -0.24% | 1.9% | 1.7% | -0.01% | -1.69% | -1.38% | -0.25% | 0.29% | 7.33% | -2.3% |
| COc1cc(Nc2nccc(Nc3ccc4c(C)n[nH]c4c3)n2)cc(OC)c1OC | 7.07% | 17.8% | 66.5% | 35.6% | 72.5% | 1.48% | 27.8% | 74.9% | 72.5% | 77.3% |
| Fc1cccc(COc2ccc(Nc3ncnc4sc(-c5ccco5)cc34)cc2Cl)c1 | 3.14% | 0.17% | 3.56% | 1.34% | 1.22% | -3.93% | -1.55% | 3.37% | 10.4% | 6.1% |
| COc1cccc(-c2c[nH]c3c(N/N=C/c4ccncc4)ncnc23)c1 | 3.59% | 4.4% | 15.3% | 1.76% | 15.1% | 0.32% | 24.9% | 17.6% | 61% | 45.5% |
| CCn1c(-c2nonc2N)nc2cnc(Oc3cccc(NC(=O)c4ccc(N(C)C)cc4)c3)cc21 | 0.86% | 0.78% | 2.7% | 0.7% | 0.27% | -0.01% | -1.1% | 2.18% | 8.86% | 0.97% |
| CCn1c(-c2nonc2N)nc2c(C#CC(C)(C)O)nc(OC[C@H](N)c3ccccc3)cc21 | 1.49% | 1.86% | -0.29% | -0.06% | 1.71% | -2% | -0.34% | 59.6% | 96.1% | 3.94% |
| CS(=O)(=O)CCNCc1ccc(-c2ccc3ncnc(Nc4ccc(OCc5ccccc5)c(C(F)(F)F)c4)c3c2)o1 | 2.16% | 2.98% | 3.56% | 1.86% | -0.24% | -4.36% | -1.51% | 4.72% | 5.31% | 6.66% |
| N#Cc1c(NC(=O)CN2CCOCC2)sc2c1CCCC2 | 3.52% | 2.38% | 9.38% | 2.3% | 3.35% | -0.09% | 1.28% | 4.13% | 6.56% | 6.21% |
| COC(=O)Nc1nc2ccc(S(=O)(=O)c3ccc(NC(=O)Nc4cc(C(F)(F)F)ccc4F)cc3)cc2[nH]1 | 2.62% | 0.99% | -1.29% | 1.28% | 1.9% | -1.12% | 0.84% | 4.59% | 6.23% | 2.47% |
| O=C(Nc1n[nH]c2cc(-c3ccc(F)cc3)ccc12)C1CC1 | 2.49% | 1.55% | 4.17% | 1.12% | 1.73% | -0.91% | -0.96% | 6.51% | 19.5% | 3.1% |
| NS(=O)(=O)c1ccc(Nc2ncc(-c3ccccc3)o2)cc1 | 2.34% | 3.09% | 5.63% | 0.87% | 3.74% | -0.66% | 3.55% | 6.16% | 23.6% | 38.7% |
| CC(C)COC(=O)c1ccc2c(c1)/C(=C/Nc1ccc(S(N)(=O)=O)cc1)C(=O)N2 | 5.29% | 0.07% | 12.7% | -0.31% | 12.3% | 2.41% | 45.5% | 40.4% | 71.5% | -0.74% |
| Fc1ccc(-c2cc(-c3c[nH]nc3-c3ccccn3)ccn2)cc1 | 0.13% | 4.79% | 14.2% | 1% | 0.86% | -0.89% | -3.5% | 7.31% | 22.2% | 5.29% |
| CCCN1CCC(c2ccc(Nc3nc(Nc4cc(F)ccc4C(N)=O)c4cc[nH]c4n3)c(OC)c2)CC1 | 7.34% | 2.55% | 20.8% | 0.71% | 2.85% | -0.92% | 0.07% | 6.99% | 18.6% | 7.64% |
| Nc1ncc(-c2cccc(S(N)(=O)=O)c2)c2scc(-c3ccc(F)c(Cl)c3)c12 | 3.69% | 2.73% | 6.91% | 0.29% | 1.31% | -2.63% | -0.64% | 6.89% | 34.2% | 38% |
| c1ccc(-c2nc3n(c2-c2ccc4c(c2)OCO4)CCC3)nc1 | 0.24% | -2.35% | 4.78% | 1.27% | -1.02% | -0.19% | -0.04% | 3.58% | 11.7% | 1.86% |
| COC(=O)Nc1nc2ccc(Oc3ccc(NC(=O)Nc4cccc(Cl)c4)cc3)cc2[nH]1 | 0.42% | 0.77% | 4.07% | 0.38% | -0.26% | -0.87% | -0.3% | 32.4% | 62.5% | 72.9% |
| CC1=C(C(=O)Nc2cc(Cl)c3[nH]ncc3c2)C(c2ccc(C(F)(F)F)cc2)CC(=O)N1 (stereo not given) | 2.35% | 9.58% | 51.5% | 2.99% | 29.2% | 2.49% | 42.3% | 4.67% | 6.91% | 4.2% |
| Cc1cccc2c1NC(=O)/C2=N\Nc1ccc(S(N)(=O)=O)cc1 | 2.45% | 3.68% | 0.61% | 2.04% | 4% | 0% | 4.14% | 1.56% | 1.84% | 8.83% |
| Cc1cccc(Nc2ncc(-c3ccccc3)o2)c1 | 3.08% | 2.19% | 0.42% | 2% | 2.63% | -0.81% | -0.44% | 4.96% | 21.3% | 38.5% |
| CNC(=O)c1cc(-c2ccc(F)cc2)cc(-c2ccc(S(=O)(=O)N3CCCC3)cc2)c1N | 0.87% | 0.17% | 1.74% | 1.75% | 3.18% | -1.74% | -0.38% | 1.67% | 6.2% | 3.86% |
| Nc1nc(-c2cccc(Cl)c2)c(-c2ccc3ncccc3n2)s1 | 1.36% | 2.71% | 14.3% | 0.64% | 0.69% | -2.58% | -0.69% | 33.1% | 67.4% | 5.86% |
| Clc1ccc(-c2nn3ncccc3c2-c2ccnc(Nc3ccccc3)n2)cc1 | 2.29% | -4.43% | -2.06% | 1.44% | 0.88% | 0.42% | 2.99% | 11.2% | 42.1% | 11.7% |
| O=S(=O)(CCNCc1ccc(-c2ccc3ncnc(Nc4ccc(OCc5cccc(F)c5)c(Cl)c4)c3c2)o1)c1ccccc1 | 2.79% | 3.16% | 5.23% | 1.04% | 1.11% | -3.52% | -1.28% | 5.96% | 8.62% | 6.8% |
| CCCN(CCS(C)(=O)=O)Cc1ccc(-c2ccc3ncnc(Nc4ccc(OCc5cccc(F)c5)c(Cl)c4)c3c2)o1 | 1.15% | -0.11% | 4.59% | 0.69% | 3.22% | 0.2% | 2.79% | 4.89% | 8.91% | 2.87% |
| COc1cccc(-n2ncc3c(N/N=C/c4ccc(F)cc4)ncnc32)c1 | 2.7% | 4.84% | 6.9% | 1.38% | 4.42% | -1.52% | 1.02% | 8.15% | 20.6% | 5.42% |
| Cc1ccc(O)cc1Nc1ccnc2cc(-c3ccccn3)ccc12 | 2.42% | 7.02% | 3.25% | 2.62% | 3.62% | -1.06% | 0.79% | 78.6% | 93.5% | 10.4% |
| FC(F)(F)c1cccc(-c2nn3ncccc3c2-c2ccnc(Nc3ccc4c(c3)OCCO4)n2)c1 | 2.97% | -1.29% | -0.53% | 0.96% | 1.37% | -0.61% | 0.66% | 12.6% | 49.6% | 2.36% |
